Measurements reported in PubChem BioAssay (Tox21).
Records with an inconclusive call do not appear. Active and inactive are the calls of the source. Unless noted, calls come from the whole dose curve.

System: not listed separately
Test: qHTS assay to identify small molecule agonists of the sonic hedgehog signaling (Shh) pathway (AID 1259368);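 note: NIH/3T3-derived 3T3Gli1-Luc cells carrying a stable Gli1-driven firefly luciferase reporter; nearly all actives have a fitted effect of over 15% in size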
Conditions: NIH/3T3 Gli1-Luc reporter, luciferase, 24 h; series mostly up to 92.4 µM; activity change: at the top concentration
Procedure, shortened: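 NIH/3T3-derived 3T3Gli1-Luc cells with stably integrated Gli1-driven firefly luciferase, 2,000 cells/well, compounds added after 4 hr. Incubated 24 hr at 37C, 5% CO2; luminescence read after 30 min with luciferase reagent at room temperature.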
% is set by controls: 0 for no effect and ±100 for the full control effect.

SMILES	activity change	Potency
CCCCN=C=O	0.878% (inactive)	
C=C(C#N)CCC#N	0.403% (inactive)	
CC(C)N(CCC(C(N)=O)(c1ccccc1)c1ccccn1)C(C)C (stereo not given)	0.58% [at 42.5 µM, hits give high values] (inactive)	
CC(=O)C(C)(C)C	-0.344% (inactive)	
O=Cc1ccc2c(c1)OCO2	-0.594% (inactive)	
CC(=O)CCC(C)=O	0.299% (inactive)	
O=C1c2ccccc2C(=O)C1C(=O)C(c1ccccc1)c1ccccc1	-1.1% [at 42.5 µM, hits give high values] (inactive)	
ClCC(Br)CBr (stereo not given)	-0.617% (inactive)	
CCC(Br)(CC)C(=O)NC(N)=O	0.296% (inactive)	
C=CC(=O)OC(C)(C)C	-1.01% (inactive)	
Nc1nc(N)nc(N)n1	-1.08% (inactive)	
CCOP(=O)(OCC)Oc1ccc([N+](=O)[O-])cc1		inactive
CCCCCCC#N	0.849% (inactive)	
C=CCC1([C@H](C)CCC)C(=O)NC(=O)NC1=O	-0.0456% (inactive)	
CC1(C)[C@H](C=C(Cl)Cl)[C@@H]1C(=O)O[C@@H](C#N)c1cccc(Oc2ccccc2)c1	1.31% (inactive)	
CCBr	-5.68% (inactive)	
Cc1ccc(N)cc1C	6.61% (inactive)	
N#C/C(N)=C(/N)C#N	-0.085% (inactive)	

SMILES	activity change	Potency
CCOP(O)OCC	0.483% (inactive)	
CCOC(=O)CBr	0.399% (inactive)	
CCCN(CC1CC1)c1c([N+](=O)[O-])cc(C(F)(F)F)cc1[N+](=O)[O-]	0.0713% (inactive)	
CC(C)(CCl)C(=O)Cl	-2.92% (inactive)	
CN1C(=O)NC(=O)C(C)(C2=CCCCC2)C1=O (stereo not given)	-0.935% [at 42.5 µM, hits give high values] (inactive)	
CCC(Cl)CCl (stereo not given)	1.14% (inactive)	
CO/C=C(/C(=O)OC)c1ccccc1COc1cccc(C(F)(F)F)n1	-2.41% (inactive)	
COC(N)=O	-1.05% (inactive)	
CC/C(=N\OC/C=C/Cl)C1=C(O)CC(C2CCOCC2)CC1=O (stereo not given)	-0.112% (inactive)	
c1ccoc1	0.379% (inactive)	
O=C(O)CC(Cl)C(=O)O (stereo not given)	2.64% (inactive)	
C=CC(=O)OC	-0.542% (inactive)	
Clc1cccc(SC2CCNCC2)n1	1.99% [at 42.5 µM, hits give high values] (inactive)	
O=[N+]([O-])C(Br)(CO)CO	-12.3% (inactive)	
O=C(O)C(F)(F)C(F)(F)C(F)(F)C(F)(F)C(F)(F)C(F)(F)C(F)(F)C(F)(F)C(F)(F)C(F)(F)F	4.78% (inactive)	
O=C(O)COc1ccc(Cl)cc1	-0.087% (inactive)	
CO[C@@H]1[C@H](OC(=O)NC(=O)CCl)CC[C@]2(CO2)[C@H]1[C@@]1(C)O[C@@H]1CC=C(C)C	-3.77% [at 18.9 µM, hits give high values] (inactive)	

System: not listed separately
Test: qHTS assay to identify small molecule antagonists of the sonic hedgehog signaling (Shh) pathway (AID 1259369); note: nearly all actives have a fitted effect of over 45% in size; note: potency is the fitted concentration of half-maximal effect
Conditions: NIH/3T3 Gli1-Luc reporter, Shh antagonist, luminescence 24 h; series mostly up to 92.4 µM; activity change, negative = inhibition: at the top concentration
Procedure, shortened: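 NIH/3T3-derived Gli1-Luc reporter cells plated 4 h, dosed with compound, then stimulated with conditioned medium for 24 h at 37 C. Firefly luciferase luminescence read after 30 min with detection reagent at room temperature.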

SMILES	activity change, negative = inhibition	Potency
CCCCN=C=O	-29.8% (inactive)	
C=C(C#N)CCC#N	-9.29% (inactive)	
CC(C)N(CCC(C(N)=O)(c1ccccc1)c1ccccn1)C(C)C (stereo not given)	21.8% [at 42.5 µM] (inactive)	
CC(=O)C(C)(C)C	15% (inactive)	
O=Cc1ccc2c(c1)OCO2	17.1% (inactive)	
CC(=O)CCC(C)=O	16.2% (inactive)	
O=C1c2ccccc2C(=O)C1C(=O)C(c1ccccc1)c1ccccc1	-21.3% [at 42.5 µM] (inactive)	
ClCC(Br)CBr (stereo not given)	38.1% (inactive)	
CCC(Br)(CC)C(=O)NC(N)=O	0% (inactive)	
C=CC(=O)OC(C)(C)C	9.65% (inactive)	
Nc1nc(N)nc(N)n1	25.2% (inactive)	
CCOP(=O)(OCC)Oc1ccc([N+](=O)[O-])cc1	-10.9% (inactive)	
CCCCCCC#N	5.8% (inactive)	
C=CCC1([C@H](C)CCC)C(=O)NC(=O)NC1=O	-4.8% (inactive)	
CC1(C)[C@H](C=C(Cl)Cl)[C@@H]1C(=O)O[C@@H](C#N)c1cccc(Oc2ccccc2)c1	7.01% (inactive)	
CCBr	-6.13% (inactive)	
Cc1ccc(N)cc1C	1.15% (inactive)	
N#C/C(N)=C(/N)C#N	-1.79% (inactive)	

SMILES	activity change, negative = inhibition	Potency
CCOP(O)OCC	0% (inactive)	
CCOC(=O)CBr	6.72% (inactive)	
CCCN(CC1CC1)c1c([N+](=O)[O-])cc(C(F)(F)F)cc1[N+](=O)[O-]	10.8% (inactive)	
CC(C)(CCl)C(=O)Cl		12.2 µM (active)
CN1C(=O)NC(=O)C(C)(C2=CCCCC2)C1=O (stereo not given)	-11.5% [at 42.5 µM] (inactive)	
CCC(Cl)CCl (stereo not given)	29.1% (inactive)	
CO/C=C(/C(=O)OC)c1ccccc1COc1cccc(C(F)(F)F)n1		0.544 µM (active)
COC(N)=O	3.32% (inactive)	
CC/C(=N\OC/C=C/Cl)C1=C(O)CC(C2CCOCC2)CC1=O (stereo not given)	2.45% (inactive)	
c1ccoc1	0% (inactive)	
O=C(O)CC(Cl)C(=O)O (stereo not given)	-36% (inactive)	
C=CC(=O)OC	14.4% (inactive)	
Clc1cccc(SC2CCNCC2)n1		26.6 µM (active)
O=[N+]([O-])C(Br)(CO)CO		34.4 µM (active)
O=C(O)C(F)(F)C(F)(F)C(F)(F)C(F)(F)C(F)(F)C(F)(F)C(F)(F)C(F)(F)C(F)(F)C(F)(F)F	0% (inactive)	
O=C(O)COc1ccc(Cl)cc1	1.76% (inactive)	
CO[C@@H]1[C@H](OC(=O)NC(=O)CCl)CC[C@]2(CO2)[C@H]1[C@@]1(C)O[C@@H]1CC=C(C)C	-6.49% [at 19 µM] (inactive)	

Biological target: Estrogen receptor beta (Homo sapiens) (UniProt Q92731)
Test: qHTS assay to identify small molecule agonists of the estrogen receptor beta (ER-beta) signaling pathway (AID 1259377; active = well fitted activation curve with a large enough effect in the signal ratio in the repeat runs, not every such curve was filed as active; the % refers to the signal ratio)
Conditions: ER-beta-UAS-bla HEK293T, beta-lactamase FRET ratio, 16 h; series mostly up to 92.4 µM; activation: at the top concentration
Procedure, shortened: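 Agonist mode cell assay in GripTite HEK293T cells expressing an ER-beta fusion that drives beta-lactamase from an Upstream Activator Sequence; 16 hr compound exposure at 37C, then 2 h LiveBLAzer B/G FRET substrate at room temperature, fluorescence read-out.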

Estrogen receptor beta (Homo sapiens), sequence (Q92731 whole entry, looked up): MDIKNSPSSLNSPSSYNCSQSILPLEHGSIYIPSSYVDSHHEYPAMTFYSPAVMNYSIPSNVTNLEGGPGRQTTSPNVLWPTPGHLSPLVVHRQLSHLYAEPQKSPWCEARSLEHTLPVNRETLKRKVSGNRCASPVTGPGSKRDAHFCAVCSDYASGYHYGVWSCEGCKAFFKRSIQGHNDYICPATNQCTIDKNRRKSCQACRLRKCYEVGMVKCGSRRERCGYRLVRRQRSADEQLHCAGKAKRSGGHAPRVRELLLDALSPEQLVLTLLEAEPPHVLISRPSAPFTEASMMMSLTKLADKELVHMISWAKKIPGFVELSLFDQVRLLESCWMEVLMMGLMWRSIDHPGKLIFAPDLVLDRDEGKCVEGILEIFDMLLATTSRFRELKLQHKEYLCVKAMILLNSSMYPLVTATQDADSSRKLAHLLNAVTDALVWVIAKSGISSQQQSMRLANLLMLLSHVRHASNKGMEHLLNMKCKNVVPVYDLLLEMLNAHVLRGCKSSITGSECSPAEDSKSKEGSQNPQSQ

SMILES	activation	Potency
CCCCN=C=O	1.3% (inactive)	
C=C(C#N)CCC#N	-1.08% (inactive)	
CC(C)N(CCC(C(N)=O)(c1ccccc1)c1ccccn1)C(C)C (stereo not given)	-0.358% [at 42.5 µM] (inactive)	
CC(=O)C(C)(C)C	0.219% (inactive)	
O=Cc1ccc2c(c1)OCO2	-0.0876% (inactive)	
CC(=O)CCC(C)=O	-1.12% (inactive)	
O=C1c2ccccc2C(=O)C1C(=O)C(c1ccccc1)c1ccccc1	-4.43% [at 42.5 µM] (inactive)	
ClCC(Br)CBr (stereo not given)	-0.396% (inactive)	
CCC(Br)(CC)C(=O)NC(N)=O	-0.31% (inactive)	
C=CC(=O)OC(C)(C)C	-1.54% (inactive)	
Nc1nc(N)nc(N)n1	1.01% (inactive)	
CCOP(=O)(OCC)Oc1ccc([N+](=O)[O-])cc1		inactive
CCCCCCC#N	-0.0876% (inactive)	
C=CCC1([C@H](C)CCC)C(=O)NC(=O)NC1=O	4.26% (inactive)	
CC1(C)[C@H](C=C(Cl)Cl)[C@@H]1C(=O)O[C@@H](C#N)c1cccc(Oc2ccccc2)c1	10.1% (inactive)	
CCBr	-1.37% (inactive)	
Cc1ccc(N)cc1C	-2.41% (inactive)	
N#C/C(N)=C(/N)C#N	0.329% (inactive)	

SMILES	activation	Potency
CCOP(O)OCC	0.925% (inactive)	
CCOC(=O)CBr	0.88% (inactive)	
CCCN(CC1CC1)c1c([N+](=O)[O-])cc(C(F)(F)F)cc1[N+](=O)[O-]	-0.479% (inactive)	
CC(C)(CCl)C(=O)Cl	-1.67% (inactive)	
CN1C(=O)NC(=O)C(C)(C2=CCCCC2)C1=O (stereo not given)	-1.92% [at 42.5 µM] (inactive)	
CCC(Cl)CCl (stereo not given)	4.45% (inactive)	
CO/C=C(/C(=O)OC)c1ccccc1COc1cccc(C(F)(F)F)n1	-0.88% (inactive)	
COC(N)=O	0.133% (inactive)	
CC/C(=N\OC/C=C/Cl)C1=C(O)CC(C2CCOCC2)CC1=O (stereo not given)	-0.475% (inactive)	
c1ccoc1	-0.93% (inactive)	
O=C(O)CC(Cl)C(=O)O (stereo not given)	-2.59% (inactive)	
C=CC(=O)OC	-2.01% (inactive)	
Clc1cccc(SC2CCNCC2)n1	0.683% [at 42.5 µM] (inactive)	
O=[N+]([O-])C(Br)(CO)CO	-2.03% (inactive)	
O=C(O)C(F)(F)C(F)(F)C(F)(F)C(F)(F)C(F)(F)C(F)(F)C(F)(F)C(F)(F)C(F)(F)C(F)(F)F	1.94% (inactive)	
O=C(O)COc1ccc(Cl)cc1	-0.79% (inactive)	
CO[C@@H]1[C@H](OC(=O)NC(=O)CCl)CC[C@]2(CO2)[C@H]1[C@@]1(C)O[C@@H]1CC=C(C)C	-2.62% [at 19 µM] (inactive)	
